Assay results from the supplement of paper PMC6555819.

Legend:
Experiment in all cases: PBM binding z-score (relative to random genomic background probes); higher = stronger binding; sequences stand for … in GC…GCGATTGACAGCGTAGAATGAAGG
[1] = system: RARb homodimer (NR concentration 270 nM)
Summary of the method: (§1)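 Ligand-free nuclear receptor dimers were applied to custom Agilent 4×180K protein-binding microarrays whose double-stranded probes carried direct-repeat seeds, single-nucleotide variants, half-site ablations and random human genomic background sequences in 34-nt variable regions. Incubation lasted 1 h. Binding z-scores were computed against the random background probes from regression-normalized fluorescence.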

[2] = system: RARg:RXRa (NR concentration 270 nM, RXRa partner concentration 90 nM)
Summary of the method: as §1

[3] = system: RARg homodimer (NR concentration 270 nM)
Summary of the method: as §1

[4] = system: RXRa DBDmut IVT, anti-RXR (DBD mutation: RXRa K156A/R161A, NR concentration 90 nM)
Summary of the method: as §1

[5] = system: RXRa homodimer (NR concentration 180 nM)
Summary of the method: as §1

[6] = system: THRa:RXRa (NR concentration 90 nM, RXRa partner concentration 90 nM)
Summary of the method: as §1

[7] = system: THRa homodimer (NR concentration 90 nM)
Summary of the method: as §1

[8] = system: VDR homodimer (NR concentration 270 nM)
Summary of the method: as §1

Sequence | PBM binding z-score [1] | PBM binding z-score [2] | PBM binding z-score [3] | PBM binding z-score [4] | PBM binding z-score [5] | PBM binding z-score [6] | PBM binding z-score [7] | PBM binding z-score [8]
GGAACGAGAGCATTCGAGTTGATAGCATGGCGAT | -1.06 | -0.435 | -0.276 | 0.441 | -0.118 | 1.04 | -1.57 | -0.57
CCAGACAGGTGAGAAGGTAAGTCAGCCTCGATTA | 0.641 | 0.215 | 0.357 | 0.0817 | 0.216 | 0.3 | 0.145 | -0.136
CCTTACGGGTCACTCCAGGTTGTAGCATCGGAGT | 2.84 | 4.14 | 3.94 | 1.67 | 4.11 | 4.56 | 0.074 | 1.05
ATGTGTAGGTTAGCTGGGGTCATTCAGACTAGGC | 3.72 | 4.37 | 3.19 | 2.08 | 5.51 | 5.15 | 3.53 | 5.92
TTTCGGAGGACACGAAAGGTCAGAGCTCGACATC | 4.68 | 4.88 | 5.29 | 0.16 | 4.66 | 3.85 | 1.39 | 1.04
ACTAGTTGGTCAGCTGAGGTCACACAGAATTCGG | 4.54 | 4.18 | 4.44 | 1.41 | 4.19 | 5.12 | 5.11 | 3.47
AATACAGGGTCACTAGGCCAGAATAGGTACGAAT | 3.3 | 5.17 | 4.76 | 2.85 | 5.58 | 3.41 | 1.4 | 2.52
CCGTACGGGTCACGAGGTTATAGCACGACGAGCG | 4.11 | 6.39 | 5.81 | 1.55 | 7.62 | 3.75 | 0.803 | 1.75
CCGACTGGGGCAATGGTTACCATACTCAGTACGA | -0.241 | -0.0332 | 0.28 | -0.545 | 0.082 | -0.548 | -0.465 | -0.489
ATCTCTAGGTAAGGCTCAGTTCAGTGAAGAACGC | 0.805 | 0.0838 | -0.0338 | 0.317 | -0.0677 | 0.831 | 0.732 | 1.36
AAAACGAGGGCAATGAGTTGATAGCACGGGTGGC | 1.2 | 1.23 | 1.6 | 2.07 | 1.13 | 1.31 | -0.257 | 3.26
CTCGAAAGGTCGGTTGCGGTGAGTATACGGATAA | 1.91 | 2.44 | 2.59 | 1.06 | 2.06 | 3.27 | -0.0628 | 0.294
TAGCCTAGGTCATTGGGCAAGTATAGTACGCATC | 2.69 | 3.66 | 4.09 | 1.86 | 2.94 | 2.63 | 0.731 | 1.44
TCATATAGGTAATACCGGTGAAAGTCGGCATCTA | -0.00712 | 0.24 | 0.212 | 1.35 | 0.935 | 0.246 | 0.113 | -0.092
CCTTACGGGGCACTGACAGGTTATAGCATTTGGA | 0.4 | 0.997 | 0.998 | 0.12 | 0.44 | 0.141 | -0.73 | -0.309
CAAACTAGGTCACCGGAAGTTCAAAGTCCGCATG | 4.69 | 7 | 6.24 | 2.68 | 4.64 | 3.85 | 2.14 | 4.8
CCTAGCAGGCCAATCTGGGTCACCCAAGGCTTGA | 2.55 | 1.34 | 1.38 | -0.396 | 1.07 | 3.92 | 0.793 | -0.51
AAAATGAGGTTATTAAGATCAGGGAATTGCGGTC | 0.725 | 1.16 | 0.933 | 2.27 | 1.78 | 2.28 | 0.636 | 1.19
CTCAAAAGGTCGTGCTCAGGTGAGTATACCAAAC | 2.79 | 5.29 | 3.99 | 2.02 | 4.73 | 4.13 | 1.02 | 0.794
TCATGTAGGTAAAAGGTGAAAGTCGGTGTGGTAA | 2.05 | 1.81 | 0.855 | 1.49 | 2.61 | 1.75 | 0.569 | 0.332
GATACAGGGTCAAGACCAGAGTACGCGTATTGAT | 3.07 | 4.94 | 4.7 | 2.23 | 5.54 | 3.33 | 0.503 | 2.14
CATCGGAGGACAGAAGGTCAGAGCTGTCCGCTTT | 3.44 | 3.28 | 2.93 | -0.108 | 1.8 | 2.07 | 0.044 | 0.139
CCGACTGGGGCATAAAGTTACCATAAGCCAGCCC | -0.229 | -0.0793 | 0.0317 | 0.0675 | 0.0317 | -0.417 | -0.689 | -0.27
CAAACTAGTTCACCGGAAGGTCAAAGTCCGCATG | 4.92 | 6.9 | 4.99 | 2.8 | 4.73 | 3.73 | 1.72 | 3.2
CCTAGTTGGTCAGGAGGTCACACATCGGATATGA | 4.48 | 4.62 | 4.11 | 0.662 | 4.21 | 3.39 | 2.2 | 2.7
GATACTGGGTCAGCTAGAGGCCAGAGTATGGAAA | 2.73 | 5.04 | 3.76 | -0.654 | 1.82 | 1.75 | -0.395 | 0.0442
